Rows were chosen to be rich in hits. Some 3.5% of all compounds tested hit in one or more screens of this group.
GPR151 activ: activates the human receptor GPR151; PathHunter beta-arrestin GPR151 cells, luminescence; hit rate 1% among 650,000; AID 1508602; Q8TDV0; activation, % at 11.2 µM; in the data active = activation above about 4.9%
Target sequence (Q8TDV0 whole entry, looked up): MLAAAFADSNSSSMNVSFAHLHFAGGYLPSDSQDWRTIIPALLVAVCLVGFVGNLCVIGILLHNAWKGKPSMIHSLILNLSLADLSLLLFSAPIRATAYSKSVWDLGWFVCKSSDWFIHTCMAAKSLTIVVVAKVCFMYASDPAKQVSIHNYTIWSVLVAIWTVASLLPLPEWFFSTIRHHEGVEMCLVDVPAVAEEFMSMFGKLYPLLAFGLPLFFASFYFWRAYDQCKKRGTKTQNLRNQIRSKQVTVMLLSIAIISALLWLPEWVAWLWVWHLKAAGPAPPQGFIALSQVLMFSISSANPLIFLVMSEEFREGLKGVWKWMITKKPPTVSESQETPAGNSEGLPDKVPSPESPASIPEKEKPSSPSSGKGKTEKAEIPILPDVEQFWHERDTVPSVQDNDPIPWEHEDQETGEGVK
TEAD-YAP block: TEAD-YAP interaction inhibition. HEK-TIYL cells, TEAD-Gal4/YAP UAS-luciferase luminescence. inhibition, % at 9.12 µM. hit rate 1.4% among 640,000; in the data active = inhibition above about 32%
FBW7 act: human FBW7 E3 ligase activation, primary screen | Q969H0 | normalized activity (activation), % at 26.1 µM | AID 1259310 | hit rate 0.13% among 650,000 | AlphaScreen FBW7–phospho-cyclin E peptide binding, activator screen; in the data active = normalized activity above about 1.9%;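 note: purified mutant Fbw7 with reduced substrate affinity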
MITF inh: inhibitors of human MITF; O75030; AlphaScreen MITF homodimerization, bead proximity signal; inhibition, % at 2.6 µM; hit rate 0.91% among 650,000; in the data active = inhibition above about 50%
Each line names hits and unclear results; the compound was inactive in the other large screens.

Cc1ccc(-n2ncc3c(N4CCN(c5ccccc5F)CC4)ncnc32)c(C)c1	none
CCN(CC)S(=O)(=O)c1ccc2[nH]c3nc(SCc4cccnc4)nnc3c2c1	TEAD-YAP block 37
Fc1cccc(Nc2ncnc3c2c(-c2ccccc2)cn3-c2cccc(Cl)c2)c1	none
CS(=O)(=O)N1CCCCC1C(=O)Nc1ccccc1-c1nc2ccccc2s1 (centres undefined)	none
COC(=O)C1=C(C)NC(=S)NC1c1ccc(OC)cc1OC (centres undefined)	none
CC(=O)NNc1nc(-c2ccc([N+](=O)[O-])cc2)cs1	none
COc1ccc(S(=O)(=O)NC2CCCCC2)cc1	none
Cc1noc(C)c1CCC(=O)N1CCC(C(=O)Nc2cccc(-c3ccco3)c2)CC1	TEAD-YAP block 34
O=C1C=CC(=NS(=O)(=O)c2ccc(Cl)c([N+](=O)[O-])c2)C=C1	none
C#CCSc1nc2ccccc2n1C(=O)c1ccc2c(c1)OCO2	none
COc1cc(NC(=O)c2ccc3nc(-c4ccc(C(N)=O)cc4)sc3c2)cc(OC)c1OC	TEAD-YAP block 46.1
COc1ccc(NC(=O)c2ccc(CN3CCc4ccccc4C3)cc2)cc1Cl	none
CC(C)COC(=O)c1ccc2c(c1)C1C=CCC1C(C(=O)O)N2 (centres undefined)	none
CSc1nnc(NC(=O)c2ccc(F)cc2)s1	none
O=C(NCc1ccc(Cl)cc1Cl)Nc1ccccc1	none
O=C(Nc1ccc(C(F)(F)F)cc1)N[C@H]1C[C@H]2C(=O)N3CCC[C@H]3C(=O)N2C1	none
c1cnc(Nc2nc3ncnc(Nc4ccc(N5CCOCC5)cc4)c3[nH]2)nc1	TEAD-YAP block 53.4
COc1ccc(Cc2nnc(NCc3ccco3)[nH]c2=O)cc1	TEAD-YAP block 58.0
CC(=O)NC(c1ccc([N+](=O)[O-])cc1)c1ccc2cccnc2c1O (centres undefined)	TEAD-YAP block 84
COC(=O)c1ccc(C2Nc3ccc(C(=O)O)cc3C3C=CCC32)cc1 (centres undefined)	MITF inh 75
CCCCC(=O)NC(c1ccc(N(CC)CC)cc1)c1ccc2cccnc2c1O (centres undefined)	none
CCN(CC)c1nc(N/N=C/c2ccc(O)c([N+](=O)[O-])c2)nc(Nc2ccccc2)n1	none
CN(Cc1ccccc1)C(=O)CSc1nc2cc(C(=O)NCC3CCCO3)ccc2c(=O)n1Cc1ccco1 (centres undefined)	TEAD-YAP block 38
CC(C)(C)C(=O)NCc1cccc(Oc2ccc(F)cc2)c1	none
O=C1CC(NCCCCO)C(=O)N1c1ccc(Br)cc1 (centres undefined)	none
COc1cc(C(=O)N/N=C(\C)c2cccs2)cc(OC)c1OC	TEAD-YAP block 54
O=C1OCC2=C1C(c1ccc(F)cc1)c1cc3c(cc1N2)OCCO3 (centres undefined)	TEAD-YAP block 53
Cc1c2oc3c(C)ccc(C(=O)OC(C)C4NC(=O)C(C(C)C)N(C)C(=O)CN(C)C(=O)C5CCCN5C(=O)C(C(C)C)NC4=O)c3nc-2c(C(=O)OC(C)C2NC(=O)C(C(C)C)N(C)C(=O)CN(C)C(=O)C3CCCN3C(=O)C(C(C)C)NC2=O)c(N)c1=O (centres undefined)	TEAD-YAP block 96
COc1cc(OC)cc(C(=O)Nn2c(-c3ccc(C(C)(C)C)cc3)nc3ccccc3c2=O)c1	TEAD-YAP block 38
CCCCOC(=O)CSC1=C(C#N)C(c2ccc(Cl)cc2)CC(=O)N1 (centres undefined)	none
Cc1cc(N2CCCC2)c(C)cc1C=O	none
CC1CCCC(N2CCN(c3ccc([N+](=O)[O-])cc3)CC2)C1 (centres undefined)	none
N#CC1=C2SCC(O)(c3ccccc3)N2C(=O)CC1c1ccccc1F (centres undefined)	none
C#CCn1c(CCNC(=O)C(C)(C)C)nc2ccccc21	none
CCC(=O)NC(c1ccc(OC)c(OC)c1)c1cc(Cl)c2cccnc2c1O (centres undefined)	TEAD-YAP block 46
CCNc1cc(N2CCC3(CC2)OCCO3)c2noc3c2c1C(=O)c1ccccc1-3	TEAD-YAP block 38.8
CCOc1ccc2[nH]c(=O)c(CN(CCOC)C(=O)Nc3ccc(SC)cc3)cc2c1	none
CC(=O)c1ccc2c(c1)C1C=CCC1C(c1ccc(C(=O)O)cc1)N2 (centres undefined)	MITF inh 67
Cc1cccc(Cn2ccn(-c3cccc(Cl)c3)c(=O)c2=O)c1	TEAD-YAP block 51
Nc1ccccc1-c1nc2ccccc2c(=O)o1	FBW7 act 2.4
COC(=O)C1=CN(C2CC2)C=C(C(=O)OC)C1c1cccc(O)c1	none
CC1(C)N=C(N)N=C(N)N1c1ccc(Oc2ccc(Cl)cc2)c(Cl)c1	TEAD-YAP block 37
COc1ccc(/C=C/C(=O)Nc2ccc(S(=O)(=O)N3CCCCCC3)cc2)cc1	TEAD-YAP block 32.1
CCOC(=O)CN(c1cccc(C)c1)C1SC(=O)N(Cc2cccc(C(=O)O)c2)C1=O (centres undefined)	none
COc1ccc(Cl)cc1NC(=O)Cn1nc2n(C)c3ccccc3n2c(=O)c1=O	none
O=C1NC(=O)C(=Cc2cc(Br)c(I)o2)C(=O)N1	MITF inh 59
CCOc1cc(C2C(C(C)=O)=C(C)Nc3ncnn32)ccc1OCc1ccccc1 (centres undefined)	none
CC1CC2(C)Oc3ccccc3CC2C(C)C1CNCCCN(C)C (centres undefined)	TEAD-YAP block 38.2
Cc1cc(NC(=O)CCCC(=O)c2ccccc2)n[nH]1	TEAD-YAP block 47
O=c1[nH]c2ccccc2c(=O)n1CCCN1CCOCC1	none
C=CCNS(=O)(=O)c1cccc(C(C)=O)c1	none
CCOc1ccc(-c2nc(CSCC(=O)NCCCN3CCCC3)c(C)o2)cc1	none
O=C1NC(=O)N(c2cccc([N+](=O)[O-])c2)C(=O)/C1=C/c1cccc2ccccc12	none
COc1ccc(-c2nc(Nc3ccccc3)c3ncn(-c4ccsc4)c3n2)cn1	none
C=CCNC(=O)CCS(=O)(=O)Cc1ccc(C)cc1	none
O=C(NCCn1ccc2ccccc21)c1cc([N+](=O)[O-])ccc1Cl	TEAD-YAP block 33
CCCCCCc1cc2cc(-c3nc(-c4ccccc4)cs3)c(=O)oc2cc1O	none
CCOc1ccccc1CN1CCN(Cc2cc(F)cc(F)c2)CC1CCO (centres undefined)	none
O=C(Nc1cccc(C(F)(F)F)c1)c1cc([N+](=O)[O-])ccc1Cl	TEAD-YAP block 52
COc1cc([N+](=O)[O-])ccc1N1C(=O)c2c(Cl)c(Cl)c(Cl)c(Cl)c2C1=O	none
COc1ccc2ccccc2c1/C=C1/C(=O)NC(=O)N(Cc2ccco2)C1=O	MITF inh 76
Nc1cc(=O)[nH]c(S/C=C/c2ccccc2)n1	TEAD-YAP block 34
CC(=O)Nc1ccc(C(=O)NCCCN(C)C)cc1	none
O=C(c1ccccc1F)N1CCN(Cc2ccccc2)CC1	none
COc1ccc(N2C(=O)c3cc(N4CCC5(CC4)OCCO5)c([N+](=O)[O-])cc3C2=O)c(OC)c1	none
C(=N\Nc1nc2ccccc2[nH]1)/c1ccccn1	TEAD-YAP block 95
CCC1CN(Cc2nc3ccccc3[nH]2)Cc2cc(OC)ccc2O1 (centres undefined)	none
COc1ccccc1N=c1scc(-c2ccc(OC)c(OC)c2)n1CCCO	TEAD-YAP block 41.8
COc1ccc(CC(=O)Nc2cccc(-c3nnc(-c4ccccc4)o3)c2)cc1OC	TEAD-YAP block 53
Cc1cc2nc(-c3cccnc3SCC(=O)NCc3ccco3)[nH]c2cc1C	TEAD-YAP block 36.8
Cc1ccc(C(=O)c2cc([N+](=O)[O-])ccc2N2CCOCC2)c(C)c1	TEAD-YAP block 62
CNC(=O)c1ccccc1Nc1cc(Nc2ccc(N3CCOCC3)cc2C)ncc1C(F)(F)F	TEAD-YAP block 71
FC(F)(F)c1cccc(Nc2nc3nonc3nc2Nc2ccc(Cl)cc2)c1	TEAD-YAP block 81.5

High-throughput results deposited in PubChem by The Scripps Research Institute Molecular Screening Center.
